PAX8 inh HTS – PAX8 transcriptional activity inhibition. 360,000 tested, 1.2% active. RMG-I TPO-luciferase reporter, SteadyGlo, 24 h. inhibition, % at 12.6 µM;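 active = mean replicate inhibition at least 60% with every replicate also reaching 60%; inconclusive = only one of the two criteria is met; inactive = mean below 60% and not all replicates reaching 60%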;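 also: luciferase light reporting Pax8 driven TPO promoter activity; plate controls were median of neutral control wells for no effect and mitoxantrone controls for full effect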
TROY NFkB inh – inhibitors of TROY-dependent NF-kB signaling | AID 1347056 | inhibition, % at 10 µM | Q293 LMP1-TROYcd NF-kB luciferase reporter, 4 h | 360,000 tested, 0.98% active;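 active = compounds whose plate-normalised and pattern-corrected inhibition of the luciferase reporter signal at the single screening dose is 50% or more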
TWEAK Fn14 block – TWEAK-Fn14 signaling inhibition | inhibition, % at 10 µM | TWEAK-stimulated Fn14 reporter cells, luciferase luminescence, 8 h | AID 1159606 | 360,000 tested, 2% active; in the data active = inhibition above about 50%
LMP1 NFkB inh – reduces LMP1-driven NF-kappaB luciferase signal; LMP1-induced NF-kappaB luciferase reporter cells, luminescence; inhibition, % at 12.5 µM; AID 504558; 350,000 tested, 0.69% active; in the data active = inhibition above about 41%; inconclusive = no clear call, values can overlap the other calls;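 also: 0% = neutral control wells and 100% = reference inhibitor control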
LGR2 inh – Drosophila LGR2 receptor signaling inhibition; HEK293 LGR2, CRE-luciferase, bursicon-stimulated, 4 h; inhibition, % at 9.99 µM; 380,000 tested, 0.35% active; AID 720647;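 active = drop in luminescence signal, shown as inhibition above about 50% in the replicate tests, limit read from the data, passing the limit was not always enough; inconclusive = probably only some replicates passing the limit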;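 also: agonist challenge used bursicon conditioned medium at about half maximal strength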
EWS-Fli inh – EWS/Fli transcriptional activity inhibition | A673 NR0B1-luciferase reporter, viability-normalised | inhibition, % at 12.6 µM | 350,000 tested, 0.67% active | AID 651661;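 active = mean inhibition of at least 50% after viability correction, with every replicate also passing that limit; inconclusive = mean reaches 50% but only one of two replicates passes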;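 also: firefly luciferase signal divided by Alamar Blue viability fluorescence both relative to DMSO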
* = called active by the depositor; ? = inconclusive; . = not tested or not shown. Sampled rows, rich in hits. Any-hit rate of the full collection: about 3.1%.

SMILES | PAX8 inh HTS | TROY NFkB inh | TWEAK Fn14 block | LMP1 NFkB inh | LGR2 inh | EWS-Fli inh
CC(C)(C)c1ccc(SC2=C[C@@]3(O)CC[C@@H](O)[C@@](Sc4ccc(C(C)(C)C)cc4)(C2=O)[C@H]3O)cc1 | 85.0* | 13.7 | 23.1 | . | 29.4 | 30.9
CCOC(=O)/C(=C\c1ccc(Cl)cc1)c1nc2sc(C)c(C)c2c(=O)[nH]1 | -13.9 | 53.2* | 103.8* | 6.3 | 40.3 | .
CCCNC(=O)Nc1nc2ccccc2s1 | -28.5 | -34.5 | -1.8 | -3.2 | -76.9 | -54.9
CNC(=O)C[C@@H]1CC[C@@H]2[C@H](COC[C@@H](O)CN2C(=O)Nc2cccc(OC)c2)O1 | 0.8 | . | . | . | -16.0 | -0.4
O=C(CCCN1C(=O)S/C(=C\C=C\c2ccccc2)C1=O)Nc1ccc(C(=O)O)cc1 | -47.2 | -24.6 | -17.3 | 0.1 | -18.4 | -44.2
Cc1cccc(-c2nnc(-c3cccc4ccccc34)o2)c1 | -105.2 | -64.7 | -18.4 | -38.9 | -24.8 | -4.1
CCOC(=O)COc1ccc2c(C#N)c3ccccn3c2c1 | -4.0 | -10.2 | 12.3 | 3.7 | -6.9 | 2.4
N#Cc1cccc(NC(=O)c2nc(-c3ccccc3)n(-c3ccccc3)n2)c1 | 26.7 | -14.6 | 3.4 | -1.4 | . | .
Cc1ccc(NC(=O)NC(=O)CN2CCCC2c2ccc3c(c2)OCCO3)cc1C (stereo not drawn) | -14.6 | 13.5 | -12.5 | -4.5 | -15.6 | -15.3
C/C=C/c1ccc(C2[C@@H]3CN(C(=O)Nc4ccc(F)cc4)C[C@H]2N3)cc1 (stereo partly drawn) | -2.3 | . | . | . | -18.9 | -0.6
N#C[C@@H]1[C@@H](c2ccc(C#Cc3ccccc3F)cc2)[C@H](CO)N1C(=O)C1CCCCC1 | 81.5* | . | . | . | -13.7 | 3.2
CCN(C(=O)c1cc(OC)c(OC)c(OC)c1)C1CCCCC1 | 0.3 | -22.6 | -14.1 | 48.2* | -18.4 | -3.2
C[C@@H]1CN([C@@H](C)CO)C(=O)c2cc(NC(=O)Nc3ccccc3)ccc2O[C@@H](C)CCCCO[C@H]1CN(C)C(=O)c1ccccc1 | 4.1 | . | . | . | -2.3 | 20.8
C[C@H]1CCCCO[C@@H](CN(C)C(=O)Nc2ccc3c(c2)OCO3)[C@@H](C)CN([C@@H](C)CO)C(=O)c2cc(NS(=O)(=O)c3ccccc3)ccc2O1 | -5.9 | . | . | . | -5.0 | 0.3
Cc1ccc(CNC(=O)c2cc3c(C)nc4ccccc4c3o2)cc1 | 6.5 | 39.5 | 61.1* | 39.5 | 21.2 | 8.3
COc1ccccc1Nc1nc(N)nc(CCl)n1 | 105.4* | -8.6 | 2.5 | -5.8 | 11.8 | 57.2*
C=CCn1c(C)cc(C(=O)COC(=O)CNC(=O)c2ccccc2)c1C | -16.2 | 85.4* | 89.2* | 11.8 | 47.1 | 4.7
CCCCC(=NCCc1c(C)[nH]c2ccccc12)C1=C(O)CC(c2ccccc2)CC1=O (stereo not drawn) | 25.9 | 15.3 | 17.7 | 12.1 | 12.0 | 50.8*
C[C@@H]1CN([C@H](C)CO)C(=O)c2cc(NC(=O)Nc3ccc(F)cc3)ccc2O[C@@H]1CN(C)Cc1ccc(-c2ccccc2)cc1 | . | . | . | . | 4.6 | 63.6*
COCC(=O)Nc1ccc2c(c1)OC[C@H](C)N(C(=O)COC)C[C@H](C)[C@@H](OC)CN(C)C2=O | 2.7 | . | . | . | 8.0 | 4.6
O=C(C[C@@H]1C=C[C@H](NC(=O)c2ccc(F)cc2)[C@H](CO)O1)NCc1ccncn1 | -8.9 | . | . | . | 27.7 | 0.1
Cc1ccc(SC2=C[C@@]3(O)CC[C@@H](O)[C@@](Sc4ccc(C)cc4)(C2=O)[C@H]3O)cc1 | 5.7 | 0.4 | 13.6 | . | 7.2 | -4.5
O=C(Nc1nc2cc3c(cc2s1)OCCO3)C1=COCCO1 | 94.0* | 86.7* | 103.9* | 81.5* | 99.6* | 89.3*
Cc1noc(C)c1S(=O)(=O)Nc1ccc2c(c1)C(=O)N([C@H](C)CO)C[C@@H](C)[C@H](CN(C)C(=O)Nc1ccccc1)O2 | . | . | . | . | -13.5 | -3.0
C[C@@H]1CCCCO[C@@H](CN(C)S(=O)(=O)c2ccc(Cl)cc2)[C@H](C)CN([C@@H](C)CO)C(=O)c2cc(NC(=O)Nc3ccc(C(F)(F)F)cc3)ccc2O1 | 21.6 | . | . | . | 8.0 | -3.3
SMILES | PAX8 inh HTS | TROY NFkB inh | TWEAK Fn14 block | LMP1 NFkB inh | LGR2 inh | EWS-Fli inh
Cc1ccc(S(=O)(=O)N(C)C[C@H]2Oc3c(NC(=O)Nc4ccc(F)cc4)cccc3C(=O)N([C@H](C)CO)C[C@H]2C)cc1 | 23.7 | . | . | . | 0.8 | 43.2
C=C1CCC[C@]2(C)C[C@H]3OC(=O)C(CN4CCCCC4CO)[C@H]3CC12 (stereo partly drawn) | -7.2 | 25.1 | 50.9* | 90.6* | 22.4 | -12.7
CN(C)Cc1c(-c2ccc(Cl)cc2)nc2ccccn12 | -168.3 | -39.7 | -27.2 | -28.1 | . | -127.6
CCOC(=O)CSC1=C(C#N)C(c2ccc(C)o2)CC(=O)N1 (stereo not drawn) | 64.7* | -9.2 | 10.7 | 0.0 | -1.5 | 48.3
C[C@@H](NC(=O)[C@H]1[C@H](CO)[C@H]2Cn3c(ccc(-c4cccnc4)c3=O)[C@@H]1N2C)c1ccccc1 | -18.3 | . | . | . | -19.9 | -0.9
CCOc1cc(/C=C2\CCC/C(=C\c3cc(Cl)c(O)c(OCC)c3)C2=O)cc(Cl)c1O | . | 61.5* | 76.6* | -37.3 | . | .
COc1ccc(COC(=O)c2cc([N+](=O)[O-])ccc2N2CCOCC2)cc1F | 96.0* | 9.6 | 35.8 | 1.3 | -9.3 | 49.2
C[C@H](CO)N1C[C@H](C)[C@H](CN(C)C(=O)C2CCCCC2)OCCCC[C@H](C)Oc2ccc(NC(=O)Nc3ccc(F)cc3)cc2C1=O | 74.4* | . | . | . | 13.0 | 5.2
O=C(COC(=O)c1ccc2c(c1)OCCO2)NCCC1=CCCCC1 | . | 36.5 | 95.7* | -6.7 | . | .
COc1ccc(C(=O)NN(C)c2nc(C(F)(F)F)nc3ccccc23)cc1 | 93.5* | 54.8* | 52.3* | 8.9 | -7.3 | 55.6*
CCc1noc2cc(-c3ccccc3)n(C)c(=O)c12 | -172.5 | . | . | . | -49.4 | -74.4
Cc1[nH]c2ccccc2c1C(=O)COC(=O)C1CC(O)CN1S(=O)(=O)c1ccc(Cl)cc1 (stereo not drawn) | 10.9 | -4.8 | 10.0 | 6.3 | 0.6 | 5.2
CCOC(=O)c1cc(OC(=O)Cc2ccc(OC)c(S(=O)(=O)N3CCOCC3)c2)cc(C(=O)OCC)c1 | -47.0 | 52.3* | 28.4 | -10.0 | -3.0 | 5.1
Cc1ccc(-c2nnc(NCc3nc4ccccc4[nH]3)c3ccccc23)cc1S(=O)(=O)N(C)C | 34.7 | 51.6* | 55.4* | 18.3 | 58.2* | 26.6
Oc1ccc(-c2cnc(-c3ccc(O)cc3)nc2)cc1 | -160.3 | -50.4 | 7.4 | -83.4 | 16.7 | .
C[C@H]1CN([C@@H](C)CO)S(=O)(=O)c2ccc(-c3ccncc3)cc2O[C@@H]1CN(C)C(=O)c1ccc2c(c1)OCO2 | . | . | . | . | 6.2 | -2.2
O=C(Nc1cccc(S(=O)(=O)Nc2ccc(Cl)cc2)c1)c1ccc(Cl)nc1 | 18.2 | 53.1* | 80.3* | 13.9 | 17.4 | 26.3
CN(C)c1ccc(C=Nc2ccccc2C(N)=O)cc1 | . | -49.1 | -2.3 | 27.1 | . | .
COc1ccc(S(=O)(=O)Nc2ccc3c(c2)C(=O)N([C@H](C)CO)C[C@H](C)[C@@H](CN(C)C(=O)Nc2ccc(C(F)(F)F)cc2)OCCCC[C@@H](C)O3)cc1 | 5.3 | . | . | . | 13.4 | -0.1
O=C(Nc1ccc2nc3n(c(=O)c2c1)CCCC3)c1cc([N+](=O)[O-])ccc1F | . | 80.5* | 89.5* | 1.9 | . | .
CCc1ccc(NC(=O)c2ccc3c(=O)n4c(nc3c2)CCCCC4)cc1 | 0.9 | 14.5 | -1.2 | 7.6 | -4.1 | -26.8
C[C@H]1CN([C@@H](C)CO)C(=O)c2cc(NS(C)(=O)=O)ccc2O[C@@H]1CN(C)S(=O)(=O)c1ccc(F)cc1 | . | . | . | . | 11.9 | -1.2
CCCN1[C@@H]2c3ccc(/C=C/c4ccccc4)c(=O)n3C[C@@H]2[C@@H](CO)[C@@H]1C(=O)N1CCOCC1 | 68.9* | . | . | . | -0.9 | 5.4
C[C@H](CO)N1C[C@H](C)[C@@H](CN(C)CC2CC2)Oc2c(NC(=O)Nc3cccc4ccccc34)cccc2C1=O | 16.4 | . | . | . | . | 12.1

Screens deposited in PubChem BioAssay by several laboratories.
